Experimental findings from ChEMBL document CHEMBL1961873, “Compounds: GSK PKIS; Assays: Nanosyn kinase panel” (2012) are described below.

Where “and” joins values, the source holds several entries; their conditions need not be identical. Equal values may be shown once.

Cyclin-dependent kinase 1 (Homo sapiens), sequence (P06493 whole entry, looked up): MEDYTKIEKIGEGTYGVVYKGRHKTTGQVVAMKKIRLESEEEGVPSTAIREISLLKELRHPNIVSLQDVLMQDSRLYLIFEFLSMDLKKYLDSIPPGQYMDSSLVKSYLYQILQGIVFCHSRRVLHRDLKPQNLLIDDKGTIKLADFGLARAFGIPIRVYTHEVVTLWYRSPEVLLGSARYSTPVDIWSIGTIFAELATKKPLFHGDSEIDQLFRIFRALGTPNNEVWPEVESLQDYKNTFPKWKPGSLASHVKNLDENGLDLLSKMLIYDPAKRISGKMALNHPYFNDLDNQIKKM
Casein kinase I isoform gamma-3 (Homo sapiens), sequence (Q9Y6M4 whole entry, looked up, canonical isoform): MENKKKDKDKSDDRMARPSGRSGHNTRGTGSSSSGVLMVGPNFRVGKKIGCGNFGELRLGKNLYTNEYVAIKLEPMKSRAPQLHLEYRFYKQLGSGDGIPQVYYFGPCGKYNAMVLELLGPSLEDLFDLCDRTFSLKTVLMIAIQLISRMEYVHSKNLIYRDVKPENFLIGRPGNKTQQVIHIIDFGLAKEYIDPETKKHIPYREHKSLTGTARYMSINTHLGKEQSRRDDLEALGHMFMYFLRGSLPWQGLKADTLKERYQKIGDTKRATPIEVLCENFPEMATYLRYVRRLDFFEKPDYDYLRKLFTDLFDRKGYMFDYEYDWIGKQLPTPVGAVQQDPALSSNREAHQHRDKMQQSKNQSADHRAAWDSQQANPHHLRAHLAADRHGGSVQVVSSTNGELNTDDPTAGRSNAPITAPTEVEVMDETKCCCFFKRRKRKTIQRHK

The first test addresses Casein kinase I isoform gamma-3 (Homo sapiens) (UniProt Q9Y6M4). The note with it: at 1 µM.
Regarding `Cc1cc(O)cc(C)c1/C=C/c1cncc(C(N)=O)c1`, the inhibition is 2.49%.
On to `CC1=C(C(=O)Nc2ccc3[nH]ncc3c2)C(c2ccc(F)cc2)N=C(c2ccc(C(F)(F)F)nc2)N1` (configuration not stated), for which the inhibition came to 1.64%.
As to `COc1c(C(N)=O)cc(-c2ccc(Cl)cc2)cc1-c1ccc(S(N)(=O)=O)cc1`, the inhibition amounted to 5.9%.
Consider `Cc1cc(O)cc(C)c1/C=C/c1cncc(C(=O)OC(C)(C)C)c1`, for which the inhibition was found to be 3.16%.
Same read-out and setting: to `COc1ccc(Nc2ncc(-c3ccccc3)o2)cc1OC` belongs 3.3%; to `Fc1ccc(Nc2nccc(-c3c(-c4ccc(C(F)(F)F)cc4)nn4ncccc34)n2)cc1F`, 3.74%.
On the same count and under the same terms, to `O=C(O[C@H]1CN[C@H](C#Cc2cc3ncnc(Nc4ccc(OCc5cccc(F)c5)c(Cl)c4)c3s2)C1)N1CCOCC1` belongs 3.53%.
For `COc1ccc2ncn(-c3cc(O[C@H](C)c4ccccc4C(F)(F)F)c(C(N)=O)s3)c2c1`, the inhibition amounted to 0.68%.
Same read-out and setting: to `CNC(=O)c1ncccc1Nc1nc(Nc2cc3c(cc2OC)CCCN3C(=O)CN(C)C)nc2[nH]ccc12` belongs 6.23%.
With `COc1ccccc1-c1cc(/C=C2\C(=O)Nc3ncc(Br)cc32)cc(Br)c1O`, the inhibition stood at 3.37%.
Still for that read-out and setting: to `c1cnn2ncc(-c3ccnc(NCCCN4CCOCC4)n3)c2c1` belongs 4.33%; to `CCCNc1cccc(-n2ncc3c(N/N=C/c4ccncc4)ncnc32)c1`, 0.9%; to `OCCCNc1nccc(-c2c(-c3ccc(F)cc3)nn3cc(C(F)(F)F)ccc23)n1`, 7.33%.
As to `CS(=O)(=O)Nc1ccc(-c2ccc3c(NC(=O)C4CC4)n[nH]c3c2)cc1`, the inhibition amounted to 2.66%.
Still for that read-out and setting: with `CN1CCC(C(=O)Nc2n[nH]c3nc(-c4ccc(O)cc4)c(Br)cc23)CC1` the figure was 3.27% and 0.25%; with `CS(=O)(=O)Nc1ccc(-c2cc(-c3ccccc3)cc(C(N)=O)c2N)cc1`, 0.43%.
For the molecule `COc1cccc(Nc2nccc(-c3cnn4ncccc34)n2)c1`, the inhibition came to 38.6%.
For the molecule `CS(=O)(=O)CCNCc1ccc(-c2ccc3ncnc(Nc4ccc(OCc5ccccc5)cc4)c3c2)o1`, the inhibition worked out at 1.23%.
Regarding `CC(C)c1ccc(-c2cc(-c3c[nH]nc3-c3ccccn3)ccn2)cc1`, the inhibition came to 3.43%.
In the case of `FC(F)(F)CNc1nccc(-c2cnn3ncccc23)n1`, the inhibition was 10.6%.
With `Cc1nnc(-c2cccc(-c3ccc(C(=O)NCC4CC4)cc3)c2)o1`, the inhibition stood at 3.17%.
Take `COc1ccc(-c2nn3ncccc3c2-c2ccnc(Nc3ccc(F)c(F)c3)n2)cc1`: the inhibition was determined as 3.22%.
Take `O=C(Nc1n[nH]c2nnc(-c3cccnc3)cc12)C1CC1`: the inhibition was found to be 0.24%.
As for `NS(=O)(=O)c1ccc(N/N=C2\C(=O)Nc3cccc(CCc4ccncc4)c32)cc1`, the inhibition was determined as 0.29%.
`CNC(=O)c1cncc(/C=C/c2ccccc2C)c1`: the inhibition was 3.55%.
Consider `NS(=O)(=O)c1ccc(N/N=C2\C(=O)Nc3ccc(C(=O)NCc4ccncc4)cc32)cc1`, for which the inhibition was 5.91%.
On to `CCS(=O)(=O)c1ccc(OC)c(Nc2ncc(-c3cccc(F)c3)o2)c1`, for which the inhibition was found to be 4.58%.
Take `COc1cccc(-n2ncc3c(N/N=C/c4ccc(C(=O)NCCN(C)C)cc4)ncnc32)c1`: the inhibition amounted to 11.9%.
Consider `COC(=O)Nc1nc2ccc(Oc3ccc(NC(=O)Nc4cc(C(F)(F)F)ccc4F)cc3)cc2s1`, for which the inhibition came out at 0.18%.
For `Cn1c(-c2nonc2N)nc2cnccc21`, the inhibition was determined as 2.15%.
On the same count and under the same terms, to `CCN1CCC(C(=O)Nc2n[nH]c3nnc(-c4cccc(F)c4F)cc23)CC1` belongs 1.35%.

Another test concerns the target Cyclin-dependent kinase 1 (Homo sapiens) (UniProt P06493). The note with it: at 0.1 µM.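 Further: enzyme assay on the CDK1/cyclin B complex, reported as mean percent inhibition.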
As to `Cc1cc(O)cc(C)c1/C=C/c1cncc(C(N)=O)c1`, the inhibition came out at 0.12%.
On to `CC1=C(C(=O)Nc2ccc3[nH]ncc3c2)C(c2ccc(F)cc2)N=C(c2ccc(C(F)(F)F)nc2)N1` (configuration not stated), for which the inhibition was -0.29%.
For the molecule `COc1c(C(N)=O)cc(-c2ccc(Cl)cc2)cc1-c1ccc(S(N)(=O)=O)cc1`, the inhibition amounted to 2.31%.
For the molecule `Cc1cc(O)cc(C)c1/C=C/c1cncc(C(=O)OC(C)(C)C)c1`, the inhibition is 0.41%.
`COc1ccc(Nc2ncc(-c3ccccc3)o2)cc1OC`: the inhibition was 8.02%.
On to `Fc1ccc(Nc2nccc(-c3c(-c4ccc(C(F)(F)F)cc4)nn4ncccc34)n2)cc1F`, for which the inhibition is -0.65%.
As to `O=C(O[C@H]1CN[C@H](C#Cc2cc3ncnc(Nc4ccc(OCc5cccc(F)c5)c(Cl)c4)c3s2)C1)N1CCOCC1`, the inhibition amounted to 0.36%.
Regarding `COc1ccc2ncn(-c3cc(O[C@H](C)c4ccccc4C(F)(F)F)c(C(N)=O)s3)c2c1`, the inhibition is 0.65%.
For the molecule `CNC(=O)c1ncccc1Nc1nc(Nc2cc3c(cc2OC)CCCN3C(=O)CN(C)C)nc2[nH]ccc12`, the inhibition amounted to 1.79%.
Turning to `COc1ccccc1-c1cc(/C=C2\C(=O)Nc3ncc(Br)cc32)cc(Br)c1O`, the inhibition was 3.53%.
For `c1cnn2ncc(-c3ccnc(NCCCN4CCOCC4)n3)c2c1`, the inhibition was found to be 1.53%.
Consider `CCCNc1cccc(-n2ncc3c(N/N=C/c4ccncc4)ncnc32)c1`, for which the inhibition turned out to be 2.68%.
As for `OCCCNc1nccc(-c2c(-c3ccc(F)cc3)nn3cc(C(F)(F)F)ccc23)n1`, the inhibition is 1.54%.
For `CS(=O)(=O)Nc1ccc(-c2ccc3c(NC(=O)C4CC4)n[nH]c3c2)cc1`, the inhibition came to 0.29%.
Regarding `CN1CCC(C(=O)Nc2n[nH]c3nc(-c4ccc(O)cc4)c(Br)cc23)CC1`, the inhibition is 7.05% and 10.3%.
Regarding `CS(=O)(=O)Nc1ccc(-c2cc(-c3ccccc3)cc(C(N)=O)c2N)cc1`, the inhibition is 0.06%.
For `COc1cccc(Nc2nccc(-c3cnn4ncccc34)n2)c1`, the inhibition is 63.9%.
For `CS(=O)(=O)CCNCc1ccc(-c2ccc3ncnc(Nc4ccc(OCc5ccccc5)cc4)c3c2)o1`, the inhibition worked out at 0.68%.
On the same count and under the same terms, with `CC(C)c1ccc(-c2cc(-c3c[nH]nc3-c3ccccn3)ccn2)cc1` the figure was -0.07%; with `FC(F)(F)CNc1nccc(-c2cnn3ncccc23)n1`, 4.59%; with `Cc1nnc(-c2cccc(-c3ccc(C(=O)NCC4CC4)cc3)c2)o1`, -0.13%.
Still for that read-out and setting: to `COc1ccc(-c2nn3ncccc3c2-c2ccnc(Nc3ccc(F)c(F)c3)n2)cc1` belongs -0.93%; to `O=C(Nc1n[nH]c2nnc(-c3cccnc3)cc12)C1CC1`, 33.3%; to `NS(=O)(=O)c1ccc(N/N=C2\C(=O)Nc3cccc(CCc4ccncc4)c32)cc1`, 9.4%.
With `CNC(=O)c1cncc(/C=C/c2ccccc2C)c1`, the inhibition stood at 1.72%.
`NS(=O)(=O)c1ccc(N/N=C2\C(=O)Nc3ccc(C(=O)NCc4ccncc4)cc32)cc1`: the inhibition was determined as 31.4%.
For the molecule `CCS(=O)(=O)c1ccc(OC)c(Nc2ncc(-c3cccc(F)c3)o2)c1`, the inhibition worked out at 1.72%.
Consider `COc1cccc(-n2ncc3c(N/N=C/c4ccc(C(=O)NCCN(C)C)cc4)ncnc32)c1`, for which the inhibition was 44.7%.
As for `COC(=O)Nc1nc2ccc(Oc3ccc(NC(=O)Nc4cc(C(F)(F)F)ccc4F)cc3)cc2s1`, the inhibition is 0.44%.
Turning to `Cn1c(-c2nonc2N)nc2cnccc21`, the inhibition was determined as 1.15%.
The same measure, in the same setting: to `CCN1CCC(C(=O)Nc2n[nH]c3nnc(-c4cccc(F)c4F)cc23)CC1` belongs 3.89%.
